Key:
Assay in all cases: PBM binding z-score (relative to random genomic background probes); higher = stronger binding; sequences stand for … in GC…GCGATTGACAGCGTAGAATGAAGG
[1] = tested on: FXR:RXRa (NR concentration 270 nM, RXRa partner concentration 90 nM)
In short: (§1)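 Custom Agilent 4×180K protein-binding microarrays carried double-stranded probes, each with a 34-nt variable region. These regions held direct-repeat seeds, single-nucleotide variants, half-site ablations and random human genomic background sequences. Ligand-free nuclear receptor dimers were incubated on the arrays for 1 h, antibodies against each partner (one per run) detected binding, and scanned fluorescence was regression-normalized. Binding z-scores take the random background probes as reference.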

[2] = tested on: LXRa:RXRa (NR concentration 270 nM, RXRa partner concentration 90 nM)
In short: as §1

[3] = tested on: LXRa homodimer (NR concentration 270 nM)
In short: as §1

[4] = tested on: LXRb:RXRa (NR concentration 270 nM, RXRa partner concentration 90 nM)
In short: as §1

[5] = tested on: LXRb homodimer (NR concentration 270 nM)
In short: as §1

[6] = tested on: PPARa:RXRa (NR concentration 270 nM, RXRa partner concentration 90 nM)
In short: as §1

[7] = tested on: PPARg:RXRa (NR concentration 180 nM, RXRa partner concentration 90 nM)
In short: as §1

[8] = tested on: PPARg:RXRa 270nM:90nM, anti-RXR (NR concentration 270 nM, RXRa partner concentration 90 nM)
In short: as §1

[9] = tested on: PPARg:RXRa 30nM:10nM, anti-RXR (NR concentration 30 nM, RXRa partner concentration 10 nM)
In short: as §1

[10] = tested on: PPARg:RXRa 90nM:30nM, anti-RXR (NR concentration 90 nM, RXRa partner concentration 30 nM)
In short: as §1

[11] = tested on: PPARg:RXRa DBDmut IVT, anti-RXR (DBD mutation: RXRa K156A/R161A, NR concentration 270 nM, RXRa partner concentration 90 nM)
In short: as §1

[12] = tested on: PPARg:RXRa IVT, anti-PPARg (NR concentration 270 nM, RXRa partner concentration 90 nM)
In short: as §1

[13] = tested on: PPARg DBDmut:RXRa IVT, anti-PPARg (DBD mutation: PPARg1 K132A/R137A, NR concentration 270 nM, RXRa partner concentration 90 nM)
In short: as §1

[14] = tested on: PPARg DBDmut IVT, anti-PPARg (DBD mutation: PPARg1 K132A/R137A, NR concentration 270 nM)
In short: as §1

[15] = tested on: PPARg homodimer (NR concentration 180 nM)
In short: as §1

[16] = tested on: PXR:RXRa (NR concentration 270 nM, RXRa partner concentration 90 nM)
In short: as §1

[17] = tested on: PXR homodimer (NR concentration 270 nM)
In short: as §1

[18] = tested on: RARa:RXR (NR concentration 270 nM, RXRa partner concentration 90 nM)
In short: as §1

[19] = tested on: RARa homodimer (NR concentration 270 nM)
In short: as §1

[20] = tested on: RARb:RXRa (NR concentration 270 nM, RXRa partner concentration 90 nM)
In short: as §1

Sequence	PBM binding z-score [1]	PBM binding z-score [2]	PBM binding z-score [3]	PBM binding z-score [4]	PBM binding z-score [5]	PBM binding z-score [6]	PBM binding z-score [7]	PBM binding z-score [8]	PBM binding z-score [9]	PBM binding z-score [10]	PBM binding z-score [11]	PBM binding z-score [12]	PBM binding z-score [13]	PBM binding z-score [14]	PBM binding z-score [15]	PBM binding z-score [16]	PBM binding z-score [17]	PBM binding z-score [18]	PBM binding z-score [19]	PBM binding z-score [20]
CGTCCAAGGTCAGAGAGTTCAGTGAATGCCGAGT	5.22	4.79	3.36	3	-0.278	3.89	2.14	2.83	0.445	1.82	2.97	2.07	-0.209	-1.29	2.85	6.75	14.2	4.08	1.32	4.78
TCTGCTAGGTGAGTTGGTCAGCTAACGAGCTGCC	-0.433	-0.56	-0.902	-0.937	-0.888	-0.304	-0.825	0.406	0.873	0.748	1.24	1.52	0.145	-0.743	-1.59	-0.323	-0.828	-0.314	-1.28	0.429
ATCTCCAGGTAACCAAGTTCAGTGAATGCCGAAC	0.454	0.776	1.02	0.753	0.946	0.696	0.227	0.427	0.0617	0.231	0.934	1.52	0.875	0.957	0.841	2.24	2.55	0.649	0.534	0.985
CAAACCAGGTCACCGGAAGGTCAAAGTCCGCATG	7.26	6.79	5.52	6.01	1.71	6.08	7.88	6.92	4.07	6.45	5.78	6.75	1.83	1.5	9.32	6.5	3.77	8.09	3.77	5.33
AGAATGAGGTTATACGTAGATCAGGGACGAAAGT	2.37	1.79	0.0917	1.55	-0.0358	3.23	1.83	2	0.651	1.6	3.78	2.16	1.14	1.42	0.4	1.12	0.405	1.49	0.392	1.42
GAAACAGGGTCAGCTAGAGGCCAGAGTATGGAAA	5.08	2.78	-0.301	2.7	-0.705	4.97	4.24	3.85	0.859	2.72	2.53	3.11	0.33	-0.985	3.56	3.46	-0.0723	4.93	0.262	4.14
GCTAGCAGGACATTTGGGTCACTCAATGACGGGC	0.0183	-0.0744	-0.248	-0.0431	-0.72	1.31	0.997	0.479	-0.424	-0.0664	1.29	2.12	-1.17	-1.5	-0.156	0.607	0.862	0.611	-0.875	1.16
CTCGAAAGGTCGTGCTCTGGTGAGTATACCAAAC	4.94	3.65	0.255	3.52	0.0875	4.94	2.33	3.59	0.836	2.12	1.12	1.7	0.0542	0.48	1.41	2.92	-0.238	3.6	0.169	3.86
TCTCGGAGGACACGAAAGGTTAGAGCTCGACATC	1.18	0.89	-0.0791	0.782	-0.852	1.46	0.441	1.69	2.52	2.03	1.49	0.57	-0.609	-0.116	0.402	0.853	-0.519	1.52	0.215	2.48
ATACCAAGGCGATCGTGAGGTCGTTGATACTAAC	0.659	0.195	0.46	0.571	-0.375	0.703	0.16	-0.337	-0.383	-0.191	-0.138	-0.0368	-0.877	-0.313	-0.138	1.3	0.728	1.12	0.128	0.341
TCTATTAGTTGAGGGGCAACCGACGAGTCCGTTT	0.999	0.876	0.028	1.41	0.923	1.18	0.143	1.75	3.58	2.71	2.72	0.341	0.599	1.29	1.09	0.857	0.479	0.515	0.621	0.903
TAGCCTAGTTCATGGGCCAGTATACCACGCGAAC	0.00503	0.504	-0.133	0.304	-0.689	0.867	0.6	0.24	-0.416	0.104	0.459	0.731	-0.299	-0.226	-0.229	0.408	0.205	0.216	-0.319	1.37
GCTGCTAGATCAGGTTGGTCAGCTAACGGGTACG	-0.615	-0.876	-0.323	-0.953	-0.822	-1.19	-0.285	-1.02	-0.624	-0.926	-0.422	-0.787	-0.302	-0.87	-0.314	-0.686	-0.557	-0.344	-1.48	-0.392
